Assay results from PubChem BioAssay (NCATS).
Results filed as inconclusive are left out. A number with no mark means an inactive call. Active and inactive are the calls of the source. Calls come from the whole dose curve; as a rule, active = well fitted inhibition curve with a large enough effect; inconclusive = small, poorly fitted or top-dose-only effect; inactive = flat fitted curve, though single readings scatter. Where a SMILES comes first, the peptide text is derived from it. The star is where a group is joined. Hexanoyl = CCCCCC(=O)*

Biological target: Glutathione peroxidase 1 (Homo sapiens) (UniProt P07203)
Sequence (P07203 whole entry, looked up): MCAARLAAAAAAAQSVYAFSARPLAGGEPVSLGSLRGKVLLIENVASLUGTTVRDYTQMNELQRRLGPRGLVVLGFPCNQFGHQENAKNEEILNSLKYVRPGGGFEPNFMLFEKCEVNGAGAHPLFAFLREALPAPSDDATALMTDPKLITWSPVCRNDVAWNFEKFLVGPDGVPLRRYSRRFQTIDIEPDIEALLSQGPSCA
Assay: Primary qHTS Assay for Inhibitors of Recombinant Selenoprotein Glutathione Peroxidase 1 (GPX1) (AID 1845191); note: nearly all actives have a fitted effect of over 65% in size
Details: recombinant GPX1, GR-coupled NADPH fluorescence, 15 min; series mostly up to 27.7 µM; activity, negative = inhibition: at the top concentration
From the text: Assay Provider: Elias S.J. Arner MD PhD.
Department of Medical Biochemistry and Biophysics
Karolinska Institutet, Solna, Stockholm, Sweden
Selenoprotein glutathione peroxidases (GPX), like the ubiquitously expressed GPX1 and the ferroptosis modulator GPX4, enact their antioxidant activities by reducing hydroperoxides using glutathione. […] GPX1 and GPX4 inhibitors have thus shown promise as anti-cancer agents. Existing inhibitors are often promiscuous, or modulate GPX activity only indirectly, so novel direct inhibitors identified through screening against GPX1 and GPX4 could be valuable. Here, we developed optimized glutathione reductase (GR)-coupled GPX assays for the biochemical high-throughput screen (HTS) of almost 12,000 compounds with known mechanisms of action. Initial hits were triaged using a GR counter-screen, assessed for isoform specificity using a separate GPX2 assay, and were assessed for general selenocysteine-targeting activity using a thioredoxin reductase (TXNRD1) assay. With this suite of assays, we identified novel GPX1/GPX2- and GPX4-specific inhibitors and can here present a validated pipeline for future discovery research for selenoprotein-targeting agents.
SEQUENCE No. (e.g., 1, 2, 3, etc.); […] (e.g., Cells, Incubation, Reagent, etc.); VALUE; DESCRIPTION.
1; Reagent 1; 3 uL; GPx1 enzyme or no enzyme control in 1536-well, black, solid Greiner assay plate.
2; Compound; 25 nL; Kalypsis pin tool (Wako USA) equipped with a 1536-well pin head.
3; Incubation; 30 min; room temperature.
4; Reagent 2; 1 uL; 10 nM GPX1, 1 mM GSH, 0.5 mM CHP, 0.5 mM NADPH, 100 nM GR, 0.01% BSA substrate
5; Detection; Fluorescence; ViewLux microplate reader, excitation 340 nm and emission 450 nm.
6; Incubation; 15 min; room temperature.
7; Detection; Fluorescence; ViewLux microplate reader, excitation 340 nm and emission 450 nm.
NOTES (numbers refer to Sequence numbers above)
1. 3 uL of 16.66 nM GPX1 and 0.016% BSA in assay buffer (50 mM Tris-HCl, 2 mM EDTA (pH 7.5), 150 mM NaCl) was added to columns 3-48 of 1536-well assay plates using a BioRAPTR Flying Reagent Dispenser (Let's Go Robotics (LGR), Carlsbad, CA). A no-enzyme control (0.01% BSA in TES assay buffer) was added to columns 1-2.
2. 25 nL of test compounds and DMSO controls were added to each well with a pin tool (Kalypsys).
3. The assay plates were incubated for 30 minutes at room temperature.
4. 1 uL of master mix (500 nM glutathione reductase (GR), 5 mM reduced glutathione (GSH), 2.5 mM NADPH in assay buffer) was added. 1 uL of cumene hydroperoxide (CHP) ([2.5 mM] in 50% EtOH) was then added within 5 minutes to initiate the reaction. Final concentrations were: 10 nM GPX1, 1 mM GSH, 0.5 mM CHP, 0.5 mM NADPH, 100 nM GR, 0.01% BSA.
5. Initial fluorescence readout (t=0) at 340/450 nm was measured using a ViewLux multimodal detector (PerkinElmer, Waltham, MA).
7. Endpoint fluorescence readout (t=15) at 340/450 nm was measured 15 min after room temperature incubation.

| Compound | activity, negative = inhibition | outcome |
| --- | --- | --- |
| COC(=O)c1cc(OC)cc(OC)c1C(=O)c1c(OC)cc2c(c1O)C1CCC(O)C(C)(O2)O1 (stereo not given) | -13.9% |  |
| COc1cccc(OC)c1-c1ccc(C[C@H](NC(=O)c2c(Cl)cccc2Cl)C(=O)O)cc1 |  | inactive [at 48.8 µM] |
| O=C(O[C@@H]1O[C@H](CO)[C@@H](O)[C@H](O)[C@H]1O)c1ccccc1 | 3.66% [at 48.8 µM] |  |
| CC[C@H](NC(=O)c1c(O)c(-c2ccccc2)nc2ccccc12)c1ccccc1 | -25.1% [at 48.8 µM] |  |
| COc1cc2nc(=NC(=O)c3cccnc3)n3c(c2cc1OC)NCC3 |  | inactive [at 48.8 µM] |
| COC(=O)C1=CO[C@@H](O[C@@H]2O[C@H](CO)[C@@H](O)[C@H](O)[C@H]2O)[C@@H]2C(CO)=CC[C@H]12 |  | inactive |
| NC(=O)NCCCC(NC(=O)Cc1ccccc1)C(=O)O (stereo not given) |  | inactive [at 48.8 µM] |
| CC(C)(C)NS(=O)(=O)c1ccc(-c2ccc3[nH]nc(N)c3c2)cc1 |  | inactive [at 48.8 µM] |
| C=C(C)[C@@H]1CC[C@]2(C(=O)O)CC[C@]3(C)[C@H](CCC4[C@@]5(C)CCC(=O)C(C)(C)C5C(O)C[C@]43C)C12 (stereo not given in full) |  | inactive |
| COC(=O)C(CC1(O)c2ccccc2N2C(=O)C(CC(C)C)NC21)n1cnc2ccccc2c1=O (stereo not given) |  | inactive |
| COc1ccc(CCC(=O)c2c(O)cc(O[C@@H]3O[C@H](CO)[C@@H](O)[C@H](O)[C@H]3O[C@@H]3O[C@@H](C)[C@H](O)[C@@H](O)[C@H]3O)cc2O)cc1O | -18.3% [at 48.8 µM] |  |
| C[C@H]1[C@H](C)C[C@@H](C(=O)O)C2CC[C@]3(C)C(=CC[C@@H]4[C@@]5(C)CC[C@H](O)C(C)(C)[C@@H]5CC[C@]43C)[C@@H]21 (stereo not given in full) |  | inactive [at 48.8 µM] |
| O=C(/C=C/c1ccc(O)cc1)OCC1OC(O)C(OC2OC(CO)C(O)C(O)C2O)C(O)C1O (stereo not given) | 4.88% |  |
| O=C(/C=C/N1C[C@@H]2C[C@@H]1CN2c1ccccn1)c1ccccc1O |  | inactive [at 48.8 µM] |
| CCCCCC(=O)N1CCC[C@H]1C(=O)N[C@@H](Cc1ccc(O)cc1)C(=O)OC (Hexanoyl-Pro-Tyr-OMe) | -19.7% [at 48.8 µM] |  |
| COc1cn(-c2ccc(-n3cccn3)cc2F)nc(-c2ccnn2-c2ccccc2)c1=O |  | inactive [at 48.8 µM] |
| CC1=C2C3OC(=O)C(C)C3(O)CCC2(C)CCC1 (stereo not given) | -6.92% [at 48.8 µM] |  |
| C/C(CO)=C1/CCC23COC(C2)C(O)(C(=O)O)CCC13 (stereo not given) | -7.89% [at 48.8 µM] |  |
| CC1=C2C(=O)C=C(CO[C@@H]3O[C@H](CO)[C@@H](O)[C@H](O)[C@H]3O)[C@@H]2[C@H]2OC(=O)[C@H](C)[C@@H]2CC1 | -11.3% |  |
| CC(C)=CCC/C(C)=C/CO[C@@H]1O[C@H](CO[C@@H]2O[C@@H](CO)[C@H](O)[C@H]2O)[C@@H](O)[C@H](O)[C@H]1O |  | inactive |

| Compound | activity, negative = inhibition | outcome |
| --- | --- | --- |
| CCNC(=O)C1CC(F)(c2ccc(CN3CCCC3)c(F)c2)C1 (stereo not given) |  | inactive [at 48.8 µM] |
| CCC(C)C1NC(=O)C2C(C)CCN2C(=O)C(CC(O)CO)OC(=O)CCNC(=O)C(C)N(C)C(=O)C(C(C)C)N(C)C1=O (stereo not given) | -14.9% [at 15.3 µM] |  |
| C=CCc1ccc(O[C@@H]2O[C@H](CO)[C@@H](O)[C@H](O)[C@H]2O)c(O[C@@H]2O[C@H](CO)[C@@H](O)[C@H](O)[C@H]2O)c1 |  | inactive |
| CCc1cc(CC[C@]2(C3CCCC3)CC(O)=C(Cc3nc4nc(C)cc(C)n4n3)C(=O)O2)cc(CC)n1 | -8.81% [at 48.8 µM] |  |
| CC[C@H](C)[C@H](NC(=O)[C@H](Cc1ccc(O)cc1)NC(=O)[C@@H](N)C(C)C)C(=O)N[C@@H](Cc1cnc[nH]1)C(=O)N1CCC[C@H]1C(=O)N[C@@H](Cc1ccccc1)C(=O)O |  | inactive [at 4.49 µM] |
| COC(=O)C[C@@H]1C(C(=O)O)=CO[C@@H](O[C@@H]2O[C@H](CO)[C@@H](O)[C@H](O)[C@H]2O)/C1=C\COC(=O)/C=C/c1ccc(O)c(OC)c1 |  | inactive [at 15.3 µM] |
| O=C(O)CC(CCc1ccccc1)OC1OC(CO)C(O)C(O)C1O (stereo not given) | -15% |  |
| CCC1(O)CC2c3cc(OC)c(OC)cc3CCN2CC1CC(C)C (stereo not given) | -16.4% [at 48.8 µM] |  |
| CCOC(=O)COc1ccc2c(c1)C[C@@H](NC[C@H](O)c1cccc(Cl)c1)CC2 | -8.87% [at 48.8 µM] |  |
| CC1OC(OC2C(OC(=O)[C@]34CCC(C)(C)C[C@H]3C3=CCC5[C@@]6(C)CC[C@H](OC7OC(C(=O)O)C(O)C(O)C7O)C(C)(C)C6CC[C@@]5(C)[C@]3(C)CC4O)OC(CO)C2O)C(O)C(O)C1OC1OCC(O)C(O)C1O (stereo not given in full) | -14.3% [at 15.3 µM] |  |
| COC(=O)C1=COC(OC2OC(CO)C(O)C(O)C2O)C2C(C)C(OC(=O)/C=C/c3ccc(O)cc3)C(O)C12 (stereo not given) |  | inactive |
| O=C(N[C@H](Cc1ccccc1)C(=O)O)c1sc2cc(F)ccc2c1Cl | -5.98% [at 48.8 µM] |  |
| Oc1ccc2c(-c3c(-c4ccccn4)nn4c3CCC4)ccnc2c1 | -16.5% [at 48.8 µM] |  |
| CCCNCCOc1ccc(NC(=O)c2c[nH]c3c2C(=O)CCC3)cc1F | 3.84% [at 48.8 µM] |  |
| CC1=C(CC/C(C)=C/C(=O)O)[C@@]2(C)CCCC(C)(C)C2CC1=O (stereo not given in full) |  | inactive |
| C=C1C(O)CC2C(C(=O)O)=COC(OC3OC(CO)C(O)C(O)C3OC(=O)/C=C\c3ccc(O)cc3)C12 (stereo not given) | -6.89% |  |
| C/C=C/C=C/[C@@H]1O[C@](O)([C@H](CC)C(=O)NC/C=C/C=C(\C)[C@@H](OC)[C@@H](C)[C@@H]2O[C@H](/C=C/C=C/C=C(\C)C(=O)c3c(O)ccn(C)c3=O)[C@H](O)[C@@H]2O)[C@H](O)[C@H](O)C1(C)C |  | inactive [at 15.3 µM] |
| CC(CC12CCCN1C(=O)C1CCCN1C2=O)OC(N)=O (stereo not given) | -3.99% |  |
| COc1c(O[C@@H]2O[C@H](CO)[C@@H](O)[C@H](O)[C@H]2O)c(CCC(=O)O)cc2ccoc12 | -2.49% |  |
| CC1(C)CC[C@]2(C(=O)O)CC[C@]3(C)C(=CCC4[C@@]5(C)CC[C@H](O[C@H]6O[C@H](C(=O)O)[C@@H](O)[C@H](O[C@@H]7O[C@H](CO)[C@H](O)[C@H](O)[C@H]7O)[C@H]6O)C(C)(C)C5CC[C@]43C)[C@@H]2C1 (stereo not given in full) | -20.4% [at 15.3 µM] |  |
